# Results filed as inconclusive are left out. A call without a number means that no potency is given here. Activity calls are given as the source filed them. Unless noted, calls come from the whole dose curve; as a rule, active = well fitted curve in the direction sought with a large enough effect; inconclusive = small, poorly fitted or top-dose-only effect, or another doubt; inactive = no such curve, though single readings can be large; an effect the other way counts as inactive or inconclusive.
# Legend:
# [1] = biological target: Catechol O-methyltransferase (Homo sapiens) (UniProt P21964); test: Confirmatory Screen for Target Class Profiling of Small Molecule Inhibitors of Methyltransferases (AID 1745852; calls by dose curve; note: potency is the fitted concentration of half-maximal effect); conditions: MTase-Glo luminescence, SAH detection, recombinant enzyme; measured here: COMT max response; stronger effect = lower value
# [2] = biological target: Guanidinoacetate N-methyltransferase (Homo sapiens) (UniProt Q14353); test: as above; conditions: MTase-Glo luminescence, SAH detection, recombinant enzyme; activity change, negative = inhibition: at 57.3 µM (top of the series) unless noted; series mostly up to 57.3 µM
# [3] = biological target: Nicotinamide N-methyltransferase (Homo sapiens) (UniProt P40261); test: as above; conditions: MTase-Glo luminescence, SAH detection, recombinant enzyme; measured here: NNMT max response; stronger effect = lower value
# [4] = biological target: Phenylethanolamine N-methyltransferase (Homo sapiens) (UniProt P11086); test: as above; conditions: MTase-Glo luminescence, SAH detection, recombinant enzyme; measured here: PNMT max response; stronger effect = lower value
# [5] = biological target: Glutathione peroxidase 1 (Homo sapiens) (UniProt P07203); test: Primary qHTS Assay for Inhibitors of Recombinant Selenoprotein Glutathione Peroxidase 1 (GPX1) (AID 1845191); conditions: recombinant GPX1, GR-coupled NADPH fluorescence, 15 min; series mostly up to 48.8 µM; note: nearly all actives have a fitted effect of over 65% in size
# How it was run: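 Recombinant GPX1 (10 nM final) was preincubated with compound for 30 min at room temperature, then reacted with 1 mM GSH, 0.5 mM CHP, 0.5 mM NADPH and 100 nM glutathione reductase; NADPH fluorescence (340/450 nm) was read at 0 and 15 min.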
# [6] = biological target: Phospholipid hydroperoxide glutathione peroxidase GPX4 (Homo sapiens) (UniProt P36969); test: Primary qHTS Assay for Inhibitors of Recombinant Selenoprotein Glutathione Peroxidase 4 (GPX4) (AID 1845192); conditions: recombinant GPX4, GR-coupled NADPH fluorescence, 15 min; series mostly up to 50 µM; note: nearly all actives have a fitted effect of over 65% in size
# How it was run: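 GR-coupled readout: 100 nM GR, 1 mM GSH, 0.5 mM NADPH; NADPH fluorescence (ex 340/em 450 nm) read at t=0 and after 15 min RT. GPX4 200 nM, preincubated 30 min with compound; substrate 0.5 mM CHP.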
# [7] = biological target: Luciferin 4-monooxygenase (Photinus pyralis) (UniProt P08659); test: Primary firefly luciferase (FLuc) qHTS assay for identification of artifact compounds. (AID 1845220); conditions: purified firefly luciferase, luminescence, 5 min; series mostly up to 54.1 µM; note: nearly all actives have a fitted effect of over 60% in size
# How it was run: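 In this counter-screen for luciferase artifacts, test compounds met substrate (10 uM each luciferin and ATP) before 10 nM enzyme started the reaction. Light output was measured 5 min later.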
# [8] = test system: Nanoluciferase (engineered Oplophorus gracilirostris luciferase); test: Primary Nanoluciferase (NLuc) qHTS assay for identification of artifact compounds. (AID 1845222); conditions: NLuc-conditioned medium, Nano-Glo luminescence, 5 min; series mostly up to 54.1 µM;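 note: NLuc secreted into diluted conditioned medium of S16 cells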
# How it was run: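 Using secreted nanoluciferase in S16 culture medium (0.22 um filtered, 1:55 dilution), compounds were preincubated 15 min at RT. Signal was generated with Nano-Glo reagent (1:100) over 5 min.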
# [9] = Primary redox qHTS assay for identification of artifact compounds. (AID 1845223); conditions: Amplex Red/HRP redox cycling with DTT, fluorescence; series mostly up to 53.8 µM
# How it was run: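 Amplex Red (25 uM) and HRP (250 mU/mL) in HBSS, with compounds for 15 min, then 250 uM DTT for 30 min, room temperature, dark. Fluorescence 525/598 nm read; normalized to DMSO and 10 uM DA3003; Hill fit.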
# [10] = Primary fluorescence-based thiol-reactive (MSTI) qHTS assay for identification of artifact compounds. (AID 1845221); conditions: MSTI thiol-reactivity probe, 1 h; series mostly up to 53.8 µM; note: nearly all actives have a fitted effect of over 65% in size; note: potency is the fitted concentration of half-maximal effect
# How it was run: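 Compounds were incubated 1 h at room temperature in the dark with the MSTI probe (4 uM) in PBS pH 7.4, 2% DMSO. Signals were normalized between Acetyl-MSTI and MSTI.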
# Sequence of Nicotinamide N-methyltransferase (Homo sapiens) (P40261 whole entry, looked up): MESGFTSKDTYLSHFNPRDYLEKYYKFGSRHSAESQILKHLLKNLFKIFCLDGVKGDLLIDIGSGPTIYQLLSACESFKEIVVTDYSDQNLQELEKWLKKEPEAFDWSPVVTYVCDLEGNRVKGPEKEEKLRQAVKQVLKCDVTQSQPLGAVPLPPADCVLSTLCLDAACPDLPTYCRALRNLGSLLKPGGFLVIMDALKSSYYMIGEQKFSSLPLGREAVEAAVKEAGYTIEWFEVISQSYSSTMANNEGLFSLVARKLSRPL
# Sequence of Phenylethanolamine N-methyltransferase (Homo sapiens) (P11086 whole entry, looked up): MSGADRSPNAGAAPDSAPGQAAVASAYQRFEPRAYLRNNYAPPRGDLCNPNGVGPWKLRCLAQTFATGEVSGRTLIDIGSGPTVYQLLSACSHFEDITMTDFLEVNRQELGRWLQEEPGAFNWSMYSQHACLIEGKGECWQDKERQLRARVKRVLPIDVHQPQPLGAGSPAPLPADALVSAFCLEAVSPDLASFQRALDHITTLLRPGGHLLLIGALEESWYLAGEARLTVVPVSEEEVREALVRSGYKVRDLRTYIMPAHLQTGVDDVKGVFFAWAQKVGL
# Sequence of Glutathione peroxidase 1 (Homo sapiens) (P07203 whole entry, looked up): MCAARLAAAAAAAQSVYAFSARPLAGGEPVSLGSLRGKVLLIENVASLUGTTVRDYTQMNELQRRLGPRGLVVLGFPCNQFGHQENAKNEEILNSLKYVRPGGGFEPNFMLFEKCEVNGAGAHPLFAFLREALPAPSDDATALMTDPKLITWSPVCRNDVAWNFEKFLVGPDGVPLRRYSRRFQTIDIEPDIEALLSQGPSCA
# Sequence of Catechol O-methyltransferase (Homo sapiens) (P21964 whole entry, looked up): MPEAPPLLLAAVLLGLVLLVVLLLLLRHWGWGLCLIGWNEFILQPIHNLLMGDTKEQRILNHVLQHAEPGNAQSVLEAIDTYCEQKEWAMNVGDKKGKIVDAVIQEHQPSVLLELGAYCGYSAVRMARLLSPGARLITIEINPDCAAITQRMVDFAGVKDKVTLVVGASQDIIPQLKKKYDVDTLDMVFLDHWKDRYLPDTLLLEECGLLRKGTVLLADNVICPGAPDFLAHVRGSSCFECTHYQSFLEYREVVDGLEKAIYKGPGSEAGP
# Sequence of Phospholipid hydroperoxide glutathione peroxidase GPX4 (Homo sapiens) (P36969 whole entry, looked up): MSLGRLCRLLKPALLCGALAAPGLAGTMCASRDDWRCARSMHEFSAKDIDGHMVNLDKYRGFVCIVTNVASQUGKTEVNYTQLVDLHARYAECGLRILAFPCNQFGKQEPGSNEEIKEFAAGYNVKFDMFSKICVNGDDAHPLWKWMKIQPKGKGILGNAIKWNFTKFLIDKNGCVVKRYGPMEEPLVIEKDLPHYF
SMILES,activity [1],"activity change, negative = inhibition [2]",activity [3],activity [4],Potency [5],Potency [6],Potency [7],Potency [8],Potency [9],Potency [10],Potency [2]
C=C1C(=O)O[C@@H]2/C=C(\CO)CC/C=C(/C=O)C[C@@H](O)[C@@H]12,-63.7%,-8.49%,-2.02%,-2.71%,inactive,inactive,inactive,inactive,inactive,,
Cc1ccc(CNc2ncnc3ccc(-c4ccc(CO)o4)cc23)o1,-5.85%,-1.25%,-7.73%,-9.87%,inactive,,inactive,inactive,inactive,inactive,
Nc1nc(NC2CC2)cc(-c2cccc(Cl)c2Cl)n1,-8.02%,-4.54%,-52.3%,-7.75%,inactive,,inactive,inactive,,inactive,
NC(=O)c1ccccc1Nc1ccnc(Nc2cccc(O)c2)n1,-4.04%,1.25%,-41.1%,-7.27%,inactive,inactive,,inactive,inactive,inactive,
C=C1C(=O)O[C@@H]2/C=C(\CO)CC/C=C(/C=O)C[C@H](O)[C@@H]12,-86.9%,-3.06%,4.28%,0.589%,inactive,inactive,,inactive,inactive,11.9 µM (active),
C/C=C(/C)C(=O)O[C@H]1C=C(CO)C(=O)[C@H](OC(=O)/C(C)=C/CO)[C@H]1C(C)C,-55.6%,-5.13%,-3.04%,-1.6%,inactive,inactive,inactive,inactive,inactive,,
C=C1C(=O)O[C@@H]2C3=C(C)CCC[C@]3(C)CC[C@@]12O,-87.7%,-4.1%,-7.46%,-3.37%,inactive,inactive,inactive,inactive,inactive,,
C=C1C(=O)OC[C@@H]1C/C=C(\C)CC1CC(C)C(=O)O1 (stereo not given in full),-80%,-0.246%,0.776%,0.671%,inactive,inactive,,,,8.44 µM (active),
Cc1cn(CCN2CCN(c3ccccc3-c3cc(C#N)cc(C(=O)NCCCN4CCCC4)c3)CC2)c2ccccc12,3.99%,10.2%,-4.29%,2.94%,,inactive,inactive,inactive,,inactive,
CC1(C)CC[C@]2(C(=O)O)CC[C@]3(C)C(=CCC4[C@@]5(C)C[C@@H](O)[C@H](O)C(CO)(CO)C5CC[C@]43C)C2[C@@H]1O (stereo not given in full),-63.1%,0% [at 29.8 µM],0%,6.04%,inactive,inactive,inactive,inactive,inactive,,
N#Cc1cnc2c(Cl)cc(NCc3cn(CCN4CCCCCC4)nn3)cc2c1Nc1ccc(F)c(Cl)c1,-24.8%,,-26.2%,-36.9%,inactive,inactive,inactive,inactive,inactive,,15.2 µM (active)

# Reference: PubChem BioAssay (NCATS)
